Rows were chosen to be rich in hits. Some 15% of all compounds tested hit in one or more screens of this group.
RORg inh – qHTS for inhibitors of ROR gamma transcriptional activity. Drosophila S2 Gal4-RORgamma UAS-luciferase reporter, 20 h. Potency, µM (top dose mostly 53.6 µM), for inactives: top-dose activity change, negative = inhibition, actives largely listed as inhibitors. 310,000 tested, 5.4% active; also: nearly all actives have a fitted effect of over 60% in size
Target sequence (P51450 whole entry, looked up, the tested form may be a part): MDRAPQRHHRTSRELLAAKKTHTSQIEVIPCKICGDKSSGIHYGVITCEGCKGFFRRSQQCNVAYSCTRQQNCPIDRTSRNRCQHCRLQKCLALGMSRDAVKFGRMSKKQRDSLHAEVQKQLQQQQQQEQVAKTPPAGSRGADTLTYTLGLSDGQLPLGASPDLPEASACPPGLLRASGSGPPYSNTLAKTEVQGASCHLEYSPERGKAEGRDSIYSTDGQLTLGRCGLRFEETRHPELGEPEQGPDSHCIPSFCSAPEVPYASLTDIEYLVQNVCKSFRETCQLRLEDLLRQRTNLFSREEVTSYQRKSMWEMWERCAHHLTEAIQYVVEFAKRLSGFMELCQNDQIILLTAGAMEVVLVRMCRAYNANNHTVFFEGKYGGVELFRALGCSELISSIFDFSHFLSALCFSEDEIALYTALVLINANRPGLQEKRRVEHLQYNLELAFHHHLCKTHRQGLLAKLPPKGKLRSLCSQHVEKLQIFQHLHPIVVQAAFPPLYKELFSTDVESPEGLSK
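ROR gamma transcriptional activity was tracked as Gal4-UAS luciferase output in stably transfected Drosophila Schneider cells, with compound added 1 hr before 700 uM copper sulfate induction and a 20 hr ambient-temperature incubation.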
DT40 TDP1 CPT – qHTS for Inhibitors of human tyrosyl-DNA phosphodiesterase 1 (TDP1): qHTS in cells in presence of CPT | 420,000 tested, 12% active | AID 686979, 2013 | chicken DT40 Tdp1-/-;hTDP1 cells + 20 nM CPT, ATP luminescence, 48 h | Potency, µM (titrated, usually from 46.2 µM), for inactives: top-dose activity change, negative = growth inhibition, most hits filed as inhibitors; also: nearly all actives have a fitted effect of over 55% in size
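Chicken DT40 Tdp1-/- cells complemented with human TDP1, 400 cells/well, exposed to compounds plus 20 nM camptothecin for at least 48 h at 37 C; viability read as ATP content by CellTiter-Glo luminescence.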
VP16 counter – VP16 counterscreen qHTS for inhibitors of ROR gamma transcriptional activity; Drosophila S2 Gal4-VP16 UAS-luciferase, luminescence, 20 h; Potency, µM (top dose mostly 53.6 µM), inactives show at the highest dose activity, negative = inhibition, actives largely listed as inhibitors; 310,000 tested, 3.5% active; AID 2546, 2010;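 also: Gal4-VP16 expression switched on by copper sulfate through the metallothionein promoter; nearly all actives have a fitted effect of over 50% in size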
ELG1 DNA repair – qHTS screen for small molecules that inhibit ELG1-dependent DNA repair in human embryonic kidney (HEK293T) cells expressing luciferase-tagged ELG1 | HEK293T ELG1-luciferase reporter, luminescence, 16 h; DNA damage induced by 5-fluorouridine | Potency, µM (doses to about 46.1 µM), inactives show at the top dose activity change, negative = inhibition, hits mostly inhibitors | 330,000 tested, 2.3% active; also: nearly all actives have a fitted effect of over 55% in size
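Cells (2,000 per well) received 5-fluorouridine plus test compound or DMSO and were incubated 16 hr at 37 °C, 5% CO2. Luciferase activity was read by luminescence 30 min after ONE-Glo addition; signal suppression marked inhibition of damage-induced ELG1 function.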
DT40 TDP1 no CPT – qHTS for Inhibitors of human tyrosyl-DNA phosphodiesterase 1 (TDP1): qHTS in cells in absence of CPT; DT40 Tdp1-/- hTDP1 cells, no CPT, ATP luminescence, 48 h; AID 686978, 2013; Potency, µM (doses to about 46.2 µM), for the others: top-dose activity change, negative = growth inhibition, usual class: inhibitors; 420,000 tested, 15% active; also: nearly all actives have a fitted effect of over 55% in size
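Chicken DT40 Tdp1-/- cells stably complemented with human TDP1 were seeded at 400 cells/well with DMSO in place of 20 nM camptothecin. After compound pinning, cells grew at least 48 hr at 37 °C; viability read by CellTiter-Glo luminescence.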
12-LOX inh – Primary qHTS assay for inhibitors of human arachidonate 12S-lipoxygenase (ALOX12): Round 2; Polyunsaturated fatty acid lipoxygenase ALOX12 (Homo sapiens), P18054; Potency, µM (series often up to 108 µM), for the others: at the highest dose activity change, negative = inhibition, most hits filed as inhibitors; 580,000 tested, 1.1% active; purified 12hLO, xylenol orange hydroperoxide absorbance
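Purified human 12hLO (150 nM final) in 25 mM Hepes, 0.01% Triton X-100, pH 7.0 was preincubated 15 min at room temperature with compound. Then 40 uM arachidonic acid was added, 30 min. Hydroperoxide was read by Fe-XO absorbance ratio 573/405 nm.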
Active calls of the source: *; ? = inconclusive; nt = not tested or not shown; [ ] = dose if it differs, or a comment. Calls follow the shape of the dose curve; as a rule, active = well fitted curve in the direction sought with a large enough effect; inconclusive = small, poorly fitted or top-dose-only effect, or another doubt; inactive = no such curve, though single readings can be large; an effect the other way counts as inactive or inconclusive. % is scaled to controls: 0 for no effect and ±100 for the full control effect; potency is read from the fitted curve at half-maximal effect.

SMILES	RORg inh	DT40 TDP1 CPT	VP16 counter	ELG1 DNA repair	DT40 TDP1 no CPT	12-LOX inh
COc1cccc(C2c3c(C)nn(-c4ccc([N+](=O)[O-])cc4)c3N=C3C(=O)Nc4ccccc4N32)c1 (stereo not drawn)	-9%	13µM*	-3%	?	5.8µM*	-29%
CCC(CC)C(=O)N1CCc2cc(OC)c(OC)cc2C1COc1ccc(C(=O)OC)cc1 (stereo not drawn)	nt	?	nt	nt	?	0%
COc1cccc(NC(=O)c2nn(-c3cccc(OC)c3)c(=O)c3ccccc23)c1	nt	nt	nt	nt	nt	2%
O=C(Nc1ccc2c(c1)OCCO2)C(Nc1ccccc1)c1ccccc1F (stereo not drawn)	nt	nt	nt	nt	nt	-1%
O=C(CSCc1nc2cccnc2n1C1CCCCC1)NCc1cccc(Br)c1	nt	16µM*	nt	nt	21µM*	-14%
O=C(N/N=C/c1c[nH]c2ccc(Br)cc12)c1ccncc1	13µM*	?	?	2%	?	-16%
COC(=O)c1ccc2nc(-c3ccc(OC)c(OC)c3)c(CC3CCCCC3)n2c1	nt	?	nt	nt	18µM*	?
CNC(=O)Nc1ccc(C)n(CC(=O)N2CCN(c3cccc(Cl)c3)CC2)c1=O	nt	nt	nt	nt	nt	44%
COc1ccc(N2CSC3=C(C#N)C(c4cccs4)CC(=O)N3C2)cc1 (stereo not drawn)	17%[10 µM]	-1%	?	27%	2%	0%
CCCC(=O)NCCc1nc2ccccc2n1CCC	6%	-14%	29%	3%	-29%	26%
O=C(Nc1ccc(Cc2ccncc2)cc1)C1CCC(N2C(=O)C3C4C=CC(C5CC45)C3C2=O)CC1 (stereo not drawn)	?	18µM*	-18%	8.2µM*	15µM*	-12%
Cc1ccc(S(=O)(=O)N2CCCc3cc(NS(=O)(=O)c4cccc(Cl)c4)ccc32)cc1	nt	21µM*	nt	nt	21µM*	-23%
CCCCCCCCCC[n+]1cccc(Br)c1	nt	1.4µM*	nt	nt	5µM*	nt
CC(C)(C)c1ccc(-c2n[nH]c(=S)n2-c2ccccc2)cc1	3.2µM*	-16%	2.8µM*	-10%	?	-23%
CCOC(=O)c1cnc(-n2nc(C)cc2C)nc1Nc1ccc2c(c1)OCO2	-29%[10 µM]	nt	-2%	?	nt	nt
CCCn1ccc2sc(C)c(C(=O)NC3CCCC3)c2c1=O	nt	nt	nt	nt	nt	-5%
COc1ccc(Cl)cc1NC(=O)Nc1cccc([N+](=O)[O-])c1C	22%	?	-1%	?	23µM*	?
CC(=O)NC1CC2(CCN(C(=O)Cc3c(C)noc3C)CC2)Oc2ccccc21 (stereo not drawn)	nt	nt	nt	nt	nt	4%[6.33 µM]
CC[C@H](C)/C=C/C1=CC2=C(Cl)C(=O)[C@@]3(C)OC(=O)C(C(=O)[C@H](C)[C@@H](C)O)=C3C2=CO1	nt	?	nt	nt	18µM*	nt
CN(C)S(=O)(=O)c1cccc(NC(=S)NCc2ccco2)c1	-43%	-3%	-14%	?	-16%	-6%
CCn1nc(C(=O)NC2CCN(Cc3ccccc3)C2)c2ccccc2c1=O (stereo not drawn)	nt	nt	nt	nt	nt	-27%
COc1cc(/C=C2/C(=N)N3C=CSC3=NC2=O)ccc1OCCOc1ccc(NC(C)=O)cc1	-5%	2%	-10%	-3%	-1%	2%
